Compound activity: PubChem BioAssay, National Center for Advancing Translational Sciences (NCATS)
Hits are enriched below; roughly 21% of the tested compounds scored in any of these assays.
Pf growth 48h: P. falciparum growth inhibition at 48 hours (one generation); Potency, µM (highest dose often 28.7 µM), without a hit: at the top dose activity change, negative = inhibition, hits mostly inhibitors; AID 504832; actives 5.9% (n = 310,000); P. falciparum luciferase growth in erythrocytes, 48 h; also: potency is read from the fitted curve at half-maximal effect; % is scaled to controls: 0 for no effect and ±100 for the full control effect
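Luminescence readout; reporter = integrated firefly luciferase in P. falciparum. RBC culture at 2% hematocrit, 0.1% parasitemia final, 37 C/5% CO2; decreased signal taken as growth inhibition.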
Cycloheximide cs: affects cycloheximide protein synthesis inhibition readout, counter-screen | cell reporter, cycloheximide protein synthesis inhibition counterscreen | max response, % | actives 12% (n = 300,000); in the data active = max response mostly above about 13%, no sharp cut-off; inactive = mostly below about 14%; also: read at 38.3 µM for the half of the compounds with a filed dose; 0% is about no effect
Pf growth 96h: inhibits malaria parasite growth, 96 h; P. falciparum luciferase reporter growth, 96 h; actives 6.9% (n = 320,000); AID 504834; Potency, µM (doses to about 28.7 µM), for inactives: at the highest dose activity change, negative = inhibition, actives largely listed as inhibitors; also: potency is read from the fitted curve at half-maximal effect; % is scaled to controls: 0 for no effect and ±100 for the full control effect
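96 h incubation, 37 C, 5% CO2, of luciferase-reporter P. falciparum-infected RBCs (2% hematocrit, 0.05% parasitemia final) with test compounds; endpoint luminescence.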
HCV inh: HCV inhibition | Potency, µM (top dose mostly 41.8 µM), without a hit: at the highest dose activity change, negative = inhibition, most hits filed as inhibitors | Huh7.5.1 HCVcc-Cre infection, luciferase reporter, 44 h | actives 3.4% (n = 340,000) | AID 651820; also: potency is read from the fitted curve at half-maximal effect; % is scaled to controls: 0 for no effect and ±100 for the full control effect
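Antiviral activity was scored by luciferase reporter output from cells infected with HCVcc-Cre (~0.5 moi) in presence of compound, 44 h infection period, cells seeded 1,000/well 4 h prior.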
Shiga toxin inh: inhibitors of Shiga toxin in Vero cells; Vero cells, Shiga toxin protein synthesis inhibition reporter; inhibition, % at 38.7 µM; actives 9.2% (n = 290,000); in the data active = inhibition mostly above about 28%, no sharp cut-off; inactive = mostly below about 43%; also: 0% is about no effect
HCMV antiviral: human cytomegalovirus inhibition | HFF cells, HCMV-luciferase reporter, 72 h; active compounds read low | activity change, negative = inhibition, % at 57.5 µM | actives 4.5% (n = 410,000); in the data active = activity change below about -60%; inconclusive = no clear call, values can overlap the other calls; inactive = above about -39%; also: % is scaled to controls: 0 for no effect and ±100 for the full control effect
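Inhibition of viral replication was scored as loss of reporter luminescence in HFFs infected with HCMV-luciferase (MOI 1 PFU/cell) for 72 h; compounds tested at 2 doses, normalized to buffer and Salinomycin controls.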
Active calls of the source: *; ? = inconclusive; · = no result shown; [ ] = another dose, or the depositor's remark. Unless noted, calls follow the shape of the dose curve; as a rule, active = well fitted inhibition curve with a large enough effect; inconclusive = small, poorly fitted or top-dose-only effect, or another doubt; inactive = no such curve, though single readings can be large or run the other way.

SMILES	Pf growth 48h	Cycloheximide cs	Pf growth 96h	HCV inh	Shiga toxin inh	HCMV antiviral
COc1ccc(CNc2nc3c(-c4ccccc4)nnn3c3ccccc23)cc1	·	·	·	·	·	-28.7
CCc1cccc(NC(=O)C2CCN(c3ncnc4sc(C)c(C)c34)CC2)c1	·	·	·	11.2µM*	·	-39.2
CCCn1cc(CN2CCC(C(=O)Nc3cccc(-c4cscn4)c3)CC2)c(C)n1	?	-0.4	-1.4%	?	-4.6	-5.8
CC(C)c1ccc(N=C2N=C(N)c3ccccc32)cc1	33.2%	80.0*	140.2%	?	118.3*	0.0
CCOC(=O)c1ccc(N)cc1	-1.1%	·	0.6%	11.0%	·	-17.0
Cc1sc2ncnc(N3CCC(C(=O)Nc4ccc(Cl)cc4Cl)CC3)c2c1C	10.4µM*	·	?	?	·	-20.5
CC(C)OC(=O)OCOP(=O)(CO[C@H](C)Cn1cnc2c(N)ncnc21)OCOC(=O)OC(C)C	·	·	·	·	·	-17.3
Cc1cc(-c2nnc(-c3cccc(Cl)c3)o2)no1	112.4%	37.3*	222.5%	-1.0%	92.6*	42.5
CN1OC(C)(CC(=O)NCc2ccccc2)N=C1c1ccccc1Cl (centres undefined)	·	·	·	·	·	-3.8
CCOC(=O)c1[nH]c(C)c(CCC(=O)N2CCN(c3cc(C)ccc3C)CC2)c1C	·	·	·	·	·	-24.5
O=C(Nc1ccc(N2CCOCC2)cc1)Nc1ccc2nc(-c3ccco3)c(-c3ccco3)nc2c1	?	3.5	2.3%	6.31µM*	0.8	-60.4*
Cc1ccc(S(=O)(=O)c2c(C)nn(-c3ccccc3)c2OC(=O)c2ccccc2F)cc1	·	·	·	·	·	3.7
CC(=O)N[C@H]1CSSC[C@@H](C(=O)N2CCC[C@H]2C(=O)N2CCC[C@H]2C(=O)N[C@@H](CCCCN)C(=O)N[C@@H](CC(=O)O)C(N)=O)NC(=O)CNC(=O)[C@H](Cc2c[nH]c3ccccc23)NC(=O)[C@H](CCCNC(=N)N)NC(=O)[C@@H](Cc2ccc3ccccc3c2)NC(=O)[C@H](Cc2cnc[nH]2)NC(=O)[C@H](CCC(=O)O)NC1=O	·	-5.7	·	·	-12.0	·
Cc1cccc(CCNC(=O)c2ccc3c(c2)nc2n3CCCCC2)c1	·	·	·	·	·	13.8
COc1cccc(CN2CCNC(=O)C2CC(=O)N(C)C2CCOCC2)c1 (centres undefined)	19.3%	2.0	-13.6%	15.2%	-5.9	0.0
COc1ccc(Cl)cc1NC(=O)Cc1coc2c(C)c(C)ccc12	·	·	·	·	·	-10.5
O=C1c2ccccc2NC(c2cccc(Cl)c2)N1N=C1CCCCCC1 (centres undefined)	?	37.2*	?	-7.5%	52.1	63.4
COc1ccc(-c2onc(C)c2-c2cnn(-c3ccccc3)c2)c(O)c1	11.7µM*	1.3	4.1%	?	-2.7	-8.0
CC(C)(C)C(=O)Nc1nnc(Cc2ccccc2)s1	-14.2%	18.0	54.1%	6.4%	2.8	39.2
N/C(Cc1cccc2ccccc12)=N\OC(=O)c1ccccc1F	?	22.7*	?	14.9%	23.2	31.7
O=C(NCC1CCCO1)c1cc2c(s1)CCC2 (centres undefined)	131.3%	52.5*	171.8%	11.4%	89.0*	116.3
COCC(=O)N1CCC(Oc2ccc(C(=O)N(C)Cc3nccs3)cc2)CC1	2.9%	1.3	-16.6%	15.1%	-7.6	10.8
CN(C)c1ccc(/C=C/c2ccc3ccccc3n2)cc1	-51.2%	-4.6	?	?	-18.8	·
Cc1cccc(C)c1NC(=O)/C(=C/c1ccco1)c1ccccc1	·	0.9	10.4µM*	5.9%	-2.4	69.6
Cc1cc(NC(=O)COc2ccccc2C)ccc1NC(=O)c1cccs1	-21.4%	4.7	?	?	1.9	-33.7
O=S(=O)(c1ccccc1)c1cnn(-c2ccccc2)c1-c1ccc(F)cc1	?	-2.6	5.86µM*	?	-6.9	-61.5*
CCOC(=O)N1CCN(S(=O)(=O)c2ccc(F)c(C(=O)Nc3cccc(Cl)c3C)c2)CC1	11.7µM*	1.0	-16.8%	?	-2.3	-11.9
CCOc1ccccc1N1CCN(C/C=C/c2ccc(N(C)C)cc2)CC1	·	-3.2	-17.0%	21.2%	-11.0	1.2
